# Over roughly 25,000 sequences, “ln(normalized median fluorescence intensity)” has its median near 9.7; the highest 2% begin near 11. Shown is part of a subset that was picked to be rich in the highest values.
# Tested on: PfAP2-HC AP2 domain (GST-tagged)
# Assay: gcPBM binding intensity (ln(normalized median fluorescence intensity)); higher = stronger DNA binding
# In short: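 GST-fused DNA-binding domains of P. falciparum, expressed in E. coli, were applied at about 25 μg on average for 1 h to an Agilent 4 × 180k array of primer-extended double-stranded 36-bp intergenic genomic probes and negative controls. Binding intensity is the highest Masliner-normalised natural-log median intensity across replicate spots of either probe orientation, measured with Alexa488 anti-GST antibody and a 488 nm scan.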
row,Sequence,gcPBM binding intensity (ln)
1,AAAATAAAATAAAATACACACATACATACATACAAA [CACACA_site5366],10.2
2,ATAAATATGGAGCACACACACATAAACATACCTATA [CACACA_site6336],10.8
3,ATTCTTTTAAACAGTACACACACACCGATATATATA [CACACA_site8213],10.7
4,TCATAGTATGGACACACACACACACCCATATATATA [CACACA_site5033],11.2
5,CATACACCCGGACACACACACACACCCATATATAAT [CACACA_site4494],10.5
6,ATAAATGACAGACACACACACAAAAAAAAAAAACAA [CACACA_site2626],11.5
7,CACCCACTAATAAACACACACATATATATATATATA [CACACA_site389],10.4
8,TATAAATATACACCCACACACATATATAAATAAATA [CACACA_site7717],10.8
9,ATATTAAAGATATATACACACATATTTATAAATATA [CACACA_site7127],9.78
10,AATATAGATACATATACACACACACCCATACATATA [CACACA_site9137],10.6
11,TATATAAACACGTACACACACATATCTGTATTTATA [CACACA_site5858],10.4
12,ATATATAACGTGCACACACACATTTACGTATGAATA [CACACA_site6948],10
13,TAATTACCATATGGTACACACATATATATCTGTATA [CACACA_site5849],9.96
14,AAATTGAGACAACAGGTGCATATAAATATACAGTGT [GTGCAC_site9634],9.79
15,TATACACATAGACACACACACATACACGCACATACA [CACACA_site6908],10.7
16,TACCTATACAGACACACACACACACGCCCACAAAAA [CACACA_site6375],11.1
17,AATATTTAATTCAACACACATACATATTTATTAAAA [CACACA_site2342],9.99
18,CATATATATAAATACACACACACACCCCTTATAATT [CACACA_site4064],10.6
19,AAAAAGAAAAAACTTACACACATATATACCCCCATG [CACACA_site4463],10.2

row,Sequence,gcPBM binding intensity (ln)
1,TTTATTTATATAATTACACACATATATACACAAATG [CACACA_site8903],9.79
2,TATAAAATACTGTATCGATGGGGGAGGGCGCAGGGG [TGCATGCA_negctrl_site250],10.9
3,ATAAAAATATTACGCACACACAAACTTATTCATTAT [CACACA_site1969],10.2
4,AAAAAATATGCATATACACACATATGTATAAATAAC [CACACA_site7090],10.1
5,GTAAGTTTGAATACACGTACAAATTTATTAAAGTCC [XGTACX_site6722],9.72
6,ACCATACATACATACACACACACACCCATATATATA [CACACA_site2917],10.6
7,AAAAATATAAACTGCACACACACAAAAAAAGAAAAA [CACACA_site648],10.8
8,CAAAAGAAGGTAAACACACACACACCCATACAAAAA [CACACA_site3765],10.7
9,ATTCTCCATGTTTGATGTACTCATATGACGACGGAG [XGTACX_site4923],9.52
10,TATTAATTATTATGACATACATATCAGTTATTAAAA [CACACA_negctrl_site600],9.35
11,TATTTATTTATATAAACACACATAAATATAAATATA [CACACA_site6653],9.45
12,ATTATATATATTTATGCACACAAAATATATTATATA [CACACA_site9244],9.64
13,ATTTCGTTCTTTTATGCACACTCAACATATAAATTA [CACACA_site8322],9.93
14,AACTTTGAGACATAGTGTACTTACACAATCTTAATA [XGTACX_site3712],9.63
15,AAGGACAACAAACAAACACACACAAAAAAAAAATAA [CACACA_site9263],10.2
16,TAAGAAATAAATAGTACACACATAGACACACGCACA [CACACA_site6821],10.7
17,TATATATTAAAACACACACACATATATATATATATA [CACACA_site3787],10.1
18,TATACTCATGGACACACACACATACACAGACATACA [CACACA_site5024],10.4
19,AGAAAAAAAAAACACACACACACACCCTCAATATAA [CACACA_site39],10.5

row,Sequence,gcPBM binding intensity (ln)
1,AATATTAAAAACAAAACACACAAAAAAAAATAAACT [CACACA_site6470],10.2
2,ATCTTTTATATATTCACACATAAAATTATACAGATA [CACACA_site5277],9.46
3,AAGAAATAAATACATACACACATATATATATATATA [CACACA_site3362],10.3
4,TATACGCATATATAAACACACAAAAAAAAAAAAAAA [CACACA_site2026],9.43
5,CTATTTCATAAACACACACACACAAACAAACATATA [CACACA_site8234],11.5
6,ATTTGAAATGCATGAACACACACAGCTATAAATGCA [CACACA_site8229],9.82
7,ATATGTTTTGTTTACGTGCACTGCTTTGTTTATATA [GTGCAC_site9622],10.5
8,TAATTTTTTTTTTTTTTTCATTCTTTTCCTTTGATT [CACACA_negctrl_site1365],9.22
9,GTTATATTCCTACAGAGTACATAAAAATGCACATCA [XGTACX_site1948],9.54
10,TATTAATACGGACACACACACACACTAGATAAAATA [CACACA_site4295],10.8
11,TTTCAATAATAAAAAACACACACAAAAAAAAATAAT [CACACA_site8905],11
12,TAAAGAAATAAATACATACACACATATATATATATA [CACACA_site3363],9.89
13,AGCAGACACCAACACACACACATATATATATATATA [CACACA_site337],10.5
14,ATTTCATACAGACACACACACAAACAAACATATATA [CACACA_site979],11.2
15,GACATAGTCATATACTGTACTTTATATTATTGTGTA [XGTACX_site6636],9.66
16,TAGACTCCCAGACACACACACACACCCATATAATAT [CACACA_site593],10.5
17,TATATATATATATATACACACATACAGATATATATT [CACACA_site4629],9.88
18,AATCCTTACAGACACACACACACGAATAAATAAAAA [CACACA_site480],10.6

# — the supplement of paper PMC11417369
